# PubChem BioAssay (Tox21)
# Activity calls are given as the source filed them. Entries that show only a call come without a potency. Calls come from the whole dose curve; as a rule, active = well fitted curve in the direction sought with a large enough effect in the repeat runs; inconclusive = weak or mixed curves; inactive = flat fitted curve, though single readings scatter.
# Test: qHTS assay to test for compound auto fluorescence at 590 nm (red) in HepG2 cells (AID 720674)
# Settings: HepG2 autofluorescence, red 540/590 nm, 1 h; series mostly up to 91.3 µM
# Summary of the method: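 1 hr compound incubation on HepG2 cells, 37 C, 5% CO2; plate read ex 540 nm / em 590 nm; intensities reported as Rose Bengal sodium equivalents.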
row,Compound,Potency
1,Cc1cccc(N(C)C(=S)Oc2ccc3ccccc3c2)c1,inactive
2,COc1ccc(OC)c(C(O)CNC(=O)CN)c1 (configuration not stated),inactive
3,O=C(c1ccccc1)c1ccc(O)cc1O,inactive
4,OC(CCl)CCl,inactive
5,CC1=CCC(C(C)(C)O)CC1 (configuration not stated),inactive
6,CN(C)CCC=C1c2ccccc2CCc2ccccc21,inactive
7,Nc1ccccc1N,inactive
8,O=C(OCc1ccccc1)c1ccccc1O,inactive
9,c1cc(-c2ccncc2)ccn1,inactive
10,CC(=O)c1ccccn1,inactive
11,CCCCNS(=O)(=O)c1ccccc1,inactive
12,C=CC(C)(CCC=C(C)C)OC(C)=O (configuration not stated),inactive
13,Cn1cnc([N+](=O)[O-])c1Sc1ncnc2nc[nH]c12,inactive
14,OCCO,inactive
15,NNc1ccc(C(=O)O)cc1,inactive
16,Cc1cccc(C(=O)O)c1,inactive
17,C=C(C)C1CC=C(C)CC1 (configuration not stated),inactive
18,CC(C)CC(C)(O)C#CC(C)(O)CC(C)C (configuration not stated),inactive
19,C#C[C@]1(O)CC[C@H]2[C@@H]3CCC4=Cc5oncc5C[C@]4(C)[C@H]3CC[C@@]21C,inactive
20,CCOC(=O)C(C#N)=C(c1ccccc1)c1ccccc1,inactive

row,Compound,Potency
1,Nc1ccc(S(=O)(=O)Nc2cnc3ccccc3n2)cc1,inactive
2,CCCCOCCOCCOCCO,inactive
3,c1ccncc1,inactive
4,COC(=O)CCC(=O)OC,inactive
5,Cc1[nH]c(=O)c(C#N)cc1-c1ccncc1,inactive
6,O=Cc1ccccc1O,inactive
7,C=C(C)C(=O)OCCOC(=O)C(=C)C,inactive
8,CN1C(C(=O)Nc2ccccn2)=C(O)c2ccccc2S1(=O)=O,inactive
9,CNCCCC12CCC(c3ccccc31)c1ccccc12,inactive
10,C[C@]12CC[C@H]3[C@@H](CCC4=CC(=O)CC[C@@]43C)[C@@H]1CC[C@@H]2C(=O)CO,inactive
11,O=C(c1ccc(OCCN2CCCCC2)cc1)c1c(-c2ccc(O)cc2)sc2cc(O)ccc12,inactive
12,COc1cccc2c1C(=O)c1c(O)c3c(c(O)c1C2=O)C[C@@](O)(C(=O)CO)C[C@@H]3O[C@H]1C[C@H](N)[C@H](O)[C@H](C)O1,inactive
13,Cc1cccc([N+](=O)[O-])c1C,inactive
14,Cc1c(C(N)=O)cc([N+](=O)[O-])cc1[N+](=O)[O-],inactive
15,CC(C)(C)NC(=O)[C@H]1CC[C@H]2[C@@H]3CC[C@H]4NC(=O)C=C[C@]4(C)[C@H]3CC[C@]12C,inactive
16,C#C[C@]1(O)CC[C@H]2[C@@H]3CCc4cc(OC)ccc4[C@H]3CC[C@@]21C,inactive
17,COC(C)COC(C)COC(C)CO (configuration not stated),inactive
18,O=C(/C=C/c1ccccc1)OCc1ccccc1,inactive
19,CC(=O)C1(C)CC2=C(CCCC2(C)C)CC1C (configuration not stated),inactive

# Test: qHTS assay to test for compound auto fluorescence at 535 nm (green) in HepG2 cells (AID 720675)
# Settings: green autofluorescence 485/535 nm, 1 h; series mostly up to 91.3 µM
row,Compound,Potency
1,Cc1cccc(N(C)C(=S)Oc2ccc3ccccc3c2)c1,inactive
2,COc1ccc(OC)c(C(O)CNC(=O)CN)c1 (configuration not stated),inactive
3,O=C(c1ccccc1)c1ccc(O)cc1O,inactive
4,OC(CCl)CCl,inactive
5,CC1=CCC(C(C)(C)O)CC1 (configuration not stated),inactive
6,CN(C)CCC=C1c2ccccc2CCc2ccccc21,inactive
7,O=C(OCc1ccccc1)c1ccccc1O,inactive
8,c1cc(-c2ccncc2)ccn1,inactive
9,CC(=O)c1ccccn1,inactive
10,CCCCNS(=O)(=O)c1ccccc1,inactive
11,C=CC(C)(CCC=C(C)C)OC(C)=O (configuration not stated),inactive
12,Cn1cnc([N+](=O)[O-])c1Sc1ncnc2nc[nH]c12,inactive
13,OCCO,inactive
14,NNc1ccc(C(=O)O)cc1,inactive
15,Cc1cccc(C(=O)O)c1,inactive
16,C=C(C)C1CC=C(C)CC1 (configuration not stated),inactive
17,CC(C)CC(C)(O)C#CC(C)(O)CC(C)C (configuration not stated),inactive
18,C#C[C@]1(O)CC[C@H]2[C@@H]3CCC4=Cc5oncc5C[C@]4(C)[C@H]3CC[C@@]21C,inactive
19,CCOC(=O)C(C#N)=C(c1ccccc1)c1ccccc1,inactive

row,Compound,Potency
1,Nc1ccc(S(=O)(=O)Nc2cnc3ccccc3n2)cc1,inactive
2,CCCCOCCOCCOCCO,inactive
3,c1ccncc1,inactive
4,COC(=O)CCC(=O)OC,inactive
5,Cc1[nH]c(=O)c(C#N)cc1-c1ccncc1,inactive
6,O=Cc1ccccc1O,inactive
7,C=C(C)C(=O)OCCOC(=O)C(=C)C,inactive
8,CN1C(C(=O)Nc2ccccn2)=C(O)c2ccccc2S1(=O)=O,inactive
9,CNCCCC12CCC(c3ccccc31)c1ccccc12,inactive
10,C[C@]12CC[C@H]3[C@@H](CCC4=CC(=O)CC[C@@]43C)[C@@H]1CC[C@@H]2C(=O)CO,inactive
11,O=C(c1ccc(OCCN2CCCCC2)cc1)c1c(-c2ccc(O)cc2)sc2cc(O)ccc12,inactive
12,COc1cccc2c1C(=O)c1c(O)c3c(c(O)c1C2=O)C[C@@](O)(C(=O)CO)C[C@@H]3O[C@H]1C[C@H](N)[C@H](O)[C@H](C)O1,inactive
13,Cc1cccc([N+](=O)[O-])c1C,inactive
14,Cc1c(C(N)=O)cc([N+](=O)[O-])cc1[N+](=O)[O-],inactive
15,CC(C)(C)NC(=O)[C@H]1CC[C@H]2[C@@H]3CC[C@H]4NC(=O)C=C[C@]4(C)[C@H]3CC[C@]12C,inactive
16,C#C[C@]1(O)CC[C@H]2[C@@H]3CCc4cc(OC)ccc4[C@H]3CC[C@@]21C,inactive
17,COC(C)COC(C)COC(C)CO (configuration not stated),inactive
18,O=C(/C=C/c1ccccc1)OCc1ccccc1,inactive
19,CC(=O)C1(C)CC2=C(CCCC2(C)C)CC1C (configuration not stated),inactive
